# Data reported in PubChem BioAssay (NCATS).
# Records with an inconclusive call do not appear. Entries that show only a call come without a potency. Active and inactive are the calls of the source. Unless noted, calls follow the shape of the dose curve; as a rule, active = well fitted curve in the direction sought with a large enough effect; inconclusive = small, poorly fitted or top-dose-only effect, or another doubt; inactive = no such curve, though single readings can be large; an effect the other way counts as inactive or inconclusive.
# Tests used:
# [1] = S16 Schwann cell viability assay (CellTiter-Glo assay) (AID 624031); details: S16 rat Schwann cells viability, 24 h; series mostly up to 57.5 µM;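 also: cellular ATP luminescence as a viability measure; nearly all actives have a fitted effect of over 70% in size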
# In short: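 CellTiter-Glo ATP luminescence counter-screen in untransfected S16 rat Schwann cells, 24h compound exposure at 37 degree Celsius after overnight seeding (500-750 cells/well); response scaled between cell-free wells and DMSO (0% activity), curves classed by r2 and magnitude.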
# [2] = S16 Schwann cell PMP22 intronic element beta-lactamase assay (AID 624044; calls by dose curve; also: nearly all actives have a fitted effect of over 15% in size); details: S16 rat Schwann cells, PMP22 element beta-lactamase FRET, 24 h; ratio activity, negative = inhibition: at 38.3 µM (top of the series)
# In short: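 Rat S16 Schwann cells with beta-Lac driven by a PMP22 intronic element, compound-treated 24 h at 37 °C. LiveBLAzer FRET B/G read: 460 nm normalized to potassium clavulanate vs DMSO; 535 nm FRET as viability; concentration-effect curves classified.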
# AA1029 = assay: qHTS profiling for inhibitors of Plasmodium falciparum proliferation (AID 504749); also: nearly all actives have a fitted effect of over 60% in size; also: potency is read from the fitted curve at half-maximal effect; details: P. falciparum in erythrocytes, SYBR Green DNA, 72 h; series mostly up to 28.7 µM
# In short: (§1)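 Infected RBCs, 0.3% parasitemia/2.5% Hct final; cpd 72 h, 37 C, 5% CO2; lysis buffer with saponin/triton/SYBR Green I, o/n RT dark; FI 485/535; norm. to artemisinin (0.29 uM) and DMSO.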
# AS120 = assay: as above; details: P. falciparum in erythrocytes, SYBR Green DNA, 72 h; series mostly up to 28.7 µM
# In short: as §1
# ATS95 = assay: as above; details: P. falciparum in erythrocytes, SYBR Green DNA, 72 h; series mostly up to 28.7 µM
# In short: as §1
# CP194 = assay: as above; details: P. falciparum in erythrocytes, SYBR Green DNA, 72 h; series mostly up to 28.7 µM
# In short: as §1
# CP247 = assay: as above; details: P. falciparum in erythrocytes, SYBR Green DNA, 72 h; series mostly up to 28.7 µM
# In short: as §1
# CP266 = assay: as above; details: P. falciparum in erythrocytes, SYBR Green DNA, 72 h; series mostly up to 28.7 µM
# In short: as §1
# CP297 = assay: as above; details: P. falciparum in erythrocytes, SYBR Green DNA, 72 h; series mostly up to 28.7 µM
# In short: as §1
# DFO2036 = assay: as above; details: P. falciparum in erythrocytes, SYBR Green DNA, 72 h; series mostly up to 28.7 µM
# In short: as §1
# DIV14 = assay: as above; details: P. falciparum in erythrocytes, SYBR Green DNA, 72 h; series mostly up to 28.7 µM
# In short: as §1
# GB4 = assay: as above; details: P. falciparum in erythrocytes, SYBR Green DNA, 72 h; series mostly up to 28.7 µM
# In short: as §1
# ICS = assay: as above; details: P. falciparum in erythrocytes, SYBR Green DNA, 72 h; series mostly up to 28.7 µM
# In short: as §1
# P93_24 = assay: as above; details: P. falciparum in erythrocytes, SYBR Green DNA, 72 h; series mostly up to 28.7 µM
# In short: as §1
# P94_40 = assay: as above; details: P. falciparum in erythrocytes, SYBR Green DNA, 72 h; series mostly up to 28.7 µM
# In short: as §1
# PAD = assay: as above; details: P. falciparum in erythrocytes, SYBR Green DNA, 72 h; series mostly up to 28.7 µM
# In short: as §1
# PC15 = assay: as above; details: P. falciparum in erythrocytes, SYBR Green DNA, 72 h; series mostly up to 28.7 µM
# In short: as §1
# PC26 = assay: as above; details: P. falciparum in erythrocytes, SYBR Green DNA, 72 h; series mostly up to 28.7 µM
# In short: as §1
# SC27B = assay: as above; details: P. falciparum in erythrocytes, SYBR Green DNA, 72 h; series mostly up to 28.7 µM
# In short: as §1
# TAB165 = assay: as above; details: P. falciparum in erythrocytes, SYBR Green DNA, 72 h; series mostly up to 28.7 µM
# In short: as §1
Compound,Potency [1],Potency [2],Potency (AA1029),Potency (AS120),Potency (ATS95),Potency (CP194),Potency (CP247),Potency (CP266),Potency (CP297),Potency (DFO2036),Potency (DIV14),Potency (GB4),Potency (ICS),Potency (P93_24),Potency (P94_40),Potency (PAD),Potency (PC15),Potency (PC26),Potency (SC27B),Potency (TAB165)
C[C@]12C=CC(=O)C=C1CC[C@@H]1C2CC[C@]2(C)OC(=O)CCC12 (stereo partly specified),inactive,inactive,inactive,inactive,inactive,inactive,inactive,inactive,inactive,inactive,inactive,inactive,inactive,inactive,inactive,inactive,inactive,inactive,inactive,inactive
COc1ccc2c3c1O[C@H]1[C@@H](O)C=C[C@H]4C(C2)NCCC341 (stereo partly specified),inactive,inactive,inactive,inactive,inactive,inactive,inactive,inactive,inactive,inactive,inactive,inactive,inactive,inactive,inactive,inactive,inactive,inactive,inactive,inactive
C[C@@H]1CC[C@H]2[C@@H](C)C(=O)O[C@@H]3OC4(C)CC[C@@H]1C32OO4 (stereo partly specified),,inactive,11.2 nM (active),7.1 nM (active),11.2 nM (active),16.9 nM (active),10 nM (active),19 nM (active),15.1 nM (active),7.1 nM (active),7.6 nM (active),6.7 nM (active),2.5 nM (active),3.5 nM (active),2.8 nM (active),7.1 nM (active),10 nM (active),7.6 nM (active),7.1 nM (active),3.2 nM (active)
C=C1Nc2ccccc2C(=O)N1c1ccccc1C,inactive,,inactive,inactive,inactive,inactive,inactive,inactive,inactive,inactive,inactive,inactive,inactive,inactive,inactive,inactive,inactive,inactive,inactive,inactive
CCOC(=O)/C=C(C)/C=C/CC(C)CCCC(C)C (stereo unspecified),inactive,inactive,inactive,inactive,inactive,inactive,inactive,inactive,inactive,inactive,inactive,inactive,inactive,inactive,inactive,inactive,inactive,inactive,inactive,inactive
CCCN1CCCC2Cc3nc(N)ncc3CC21 (stereo unspecified),inactive,inactive,inactive,inactive,inactive,inactive,inactive,inactive,inactive,inactive,inactive,inactive,inactive,inactive,inactive,inactive,inactive,inactive,inactive,inactive
OCC(O)[C@H]1O[C@@H]2O[C@H](C(Cl)(Cl)Cl)O[C@@H]2[C@H]1O (stereo partly specified),inactive,inactive,inactive,inactive,inactive,inactive,inactive,inactive,inactive,inactive,inactive,inactive,inactive,inactive,inactive,inactive,inactive,inactive,inactive,inactive
CCCCCc1cc(O)c2c(c1)OC(C)(C)C1CC=C(C)CC21 (stereo unspecified),,,2820 nM (active),2240 nM (active),3160 nM (active),5360 nM (active),5010 nM (active),12000 nM (active),,3160 nM (active),1510 nM (active),1690 nM (active),891 nM (active),2510 nM (active),2510 nM (active),1780 nM (active),5010 nM (active),1900 nM (active),2000 nM (active),2000 nM (active)
Cc1cc(C)cc(C(=O)OC2CC3CCC(C2)N3C)c1 (stereo unspecified),,,inactive,inactive,inactive,inactive,inactive,inactive,inactive,inactive,7570 nM (active),inactive,,inactive,inactive,,,,inactive,inactive
CN1C2CCC1C(C(=O)O)C(OC(=O)c1ccccc1)C2 (stereo unspecified),inactive,inactive,inactive,inactive,inactive,inactive,inactive,inactive,inactive,inactive,inactive,inactive,inactive,inactive,inactive,inactive,inactive,inactive,inactive,inactive
OC[C@@H](O)[C@H]1O[C@@H]2OC(C(Cl)(Cl)Cl)O[C@H]2[C@H]1O (stereo partly specified),inactive,inactive,inactive,inactive,inactive,inactive,inactive,inactive,inactive,inactive,inactive,inactive,inactive,inactive,inactive,inactive,inactive,inactive,inactive,inactive
Nc1nc(O)c(-c2ccccc2)o1,,inactive,inactive,inactive,inactive,inactive,inactive,,inactive,inactive,inactive,inactive,inactive,inactive,inactive,inactive,inactive,inactive,inactive,inactive
CC1(C)[C@@H](C=C(Cl)Cl)[C@@H]1C(=O)OCc1c(F)c(F)cc(F)c1F,inactive,inactive,inactive,inactive,inactive,inactive,inactive,inactive,,inactive,inactive,inactive,inactive,inactive,inactive,inactive,inactive,inactive,inactive,inactive
C=CC[N+]1(C)CCC23c4c5ccc(O)c4O[C@H]2C(=O)CC[C@@]3(O)C1C5 (stereo partly specified),inactive,inactive,inactive,inactive,inactive,inactive,inactive,inactive,inactive,inactive,inactive,inactive,inactive,inactive,inactive,inactive,inactive,inactive,inactive,inactive
Cc1ccc2c(c1)[C@@H]1CN(C)CC[C@H]1N2,inactive,inactive,inactive,inactive,inactive,inactive,inactive,,inactive,inactive,inactive,,inactive,inactive,inactive,inactive,inactive,inactive,inactive,inactive
CC1OC(O[C@H]2C[C@@H](O)[C@]3(CO)[C@@H]4C(CC[C@]3(O)C2)[C@@]2(O)CC[C@H](C3=CC(=O)OC3)[C@@]2(C)C[C@H]4O)C(O)C(O)C1O (stereo partly specified),inactive,inactive,inactive,inactive,inactive,inactive,inactive,inactive,inactive,inactive,inactive,inactive,inactive,inactive,inactive,inactive,,,inactive,inactive
CCCCCC(O)C1C(=O)OC(C)C(O)\C=C/C=C\C=C/C=C\C=C(\C)C(O)C(O)C(O)CC(O)CC(O)CC(O)CC(O)CC1O (stereo unspecified),inactive,,inactive,inactive,inactive,inactive,inactive,inactive,inactive,inactive,inactive,inactive,inactive,inactive,inactive,inactive,inactive,inactive,inactive,inactive
C[C@H](N)Cc1ccccc1,inactive,inactive,inactive,inactive,inactive,inactive,inactive,inactive,inactive,inactive,,inactive,inactive,inactive,inactive,inactive,inactive,inactive,inactive,inactive
C#CCN1CC(=O)N(COC(=O)[C@@H]2[C@@H](C=C(C)C)C2(C)C)C1=O,inactive,inactive,inactive,inactive,inactive,inactive,inactive,,,inactive,inactive,inactive,inactive,inactive,inactive,inactive,inactive,inactive,inactive,inactive
CCC(=O)OC1(c2ccccc2)CCN(C)CC1C (stereo unspecified),inactive,inactive,,,,,,inactive,12000 nM (active),,inactive,7570 nM (active),inactive,,,inactive,inactive,,,
C[C@]12CCC3C(CCC4=C(Cl)C(=O)CC[C@@]43C)C1CCC2O (stereo partly specified),inactive,,inactive,inactive,inactive,inactive,inactive,inactive,inactive,inactive,inactive,inactive,inactive,inactive,inactive,inactive,inactive,inactive,inactive,inactive
CC1CC[C@@]2(NC1)OC1CC3C4CC[C@@H]5CC(O)CC[C@@]5(C)C4CC[C@]3(C)C1C2C (stereo partly specified),inactive,inactive,inactive,,inactive,inactive,,inactive,inactive,inactive,,,10000 nM (active),,,,inactive,,,
